In assay [1] the test system is Wnt5a (protein binding on small-molecule microarray). The assay is described as follows: Wnt5a binders on small-molecule microarray, primary screen, biophysical, 635/667 nm fluorescence (AID 1142).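 Note: fluorescence read at 667 nm with signal to noise per printed feature.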 The conditions noted are these: 635 nm fluorescence, higher = more signal.
Assay [2] in a line: cell viability in Huh7 cells, primary screen, cytotoxicity control for HCV replication inhibitor project, CellTiter-Glo luminescence, basal, 48 h (AID 1143).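 Note: Huh7 hepatoma cells carrying a hepatitis C replication reporter with no stimulus; test concentration not given here.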 The settings on record: Huh7 HCV replicon, higher = more signal, called active from +8 up or from −8 down.
The nature of assay [3]: P. aeruginosa biofilm formation inhibitors, primary screen, PAO1 strain, BacTiter-Glo luminescence, LB-PBS (AID 1144). The settings on record: 12 h, higher = more signal.
Assay [4] is described as follows: CREB reporter modulators without forskolin, primary screen, cell-based, PC12, CRE-LacZ reporter, unstimulated (AID 1145). The conditions noted are these: no forskolin, luminescence, 4.5 h, higher = more signal, called active from +8 up or from −8 down.
Assay [5] in a line: CREB reporter modulators under forskolin, primary screen, cell-based, PC12, CRE-LacZ reporter, forskolin-stimulated (AID 1146).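 Note: PC12 cells with 6xCRE LacZ reporter stimulated by forskolin 10 µM; beta-galactosidase reporter signal reflecting CREB driven transcription.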 The conditions noted are these: luminescence, 4.5 h, higher = more signal, called active from +8 up or from −8 down.
For assay [6], the target named is Streptavidin (Streptomyces avidinii) (UniProt P22629). The assay can be described thus: streptavidin binders on small-molecule microarray, primary screen, artefact control for SMM compound annotation, biophysical, 635/667 nm fluorescence (AID 1147).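 Note: signal reflects streptavidin binding to arrayed compounds as a control protein.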 The settings on record: streptavidin binding, higher = more signal.
Assay [7] can be described thus: small-molecule binders of probe aInhba, primary screen, biochemical, small-molecule microarray, 635/667 nm fluorescence (AID 1148).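 Note: score merges 667nm spot fluorescence with signal-to-noise for antibody binding to printed compounds.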 The conditions noted are these: higher = more signal.
Assay [8] deals with Torsin-1A (Homo sapiens) (UniProt O14656). The assay can be described thus: torsin A binders from cell lysate, primary screen, small-molecule microarray, wild-type, 635/667 nm (AID 1149). The settings on record: COS7 hTOR1A-WT lysate, 635 nm fluorescence, higher = more signal.
Assay [9] shares this target. The assay is described as follows: small-molecule binders of mutant TOR1A in lysate, primary screen, cell lysate, small-molecule microarray, COS7 lysate, 635/667 nm fluorescence (AID 1150).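 Note: score pools 667 nm emission and signal to noise measuring lysate protein binding.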 The conditions noted are these: COS7 hTOR1A mutant lysate, 635 nm fluorescence, higher = more signal.
For assay [10], the system named is Sonic hedgehog protein (Shh). The assay can be described thus: small-molecule binders of Shh protein, primary screen, biochemical, small-molecule microarray, 635/667 nm fluorescence (AID 1151).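 Note: Shh protein binding to compounds spotted on small-molecule microarray slides; score combines spot fluorescence intensity with signal-to-noise across triplicate slides.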 The settings on record: small-molecule microarray binding, 635 nm fluorescence; higher = more signal.
A short description of assay [11]: E. coli DRC41 culture turbidity changes, primary screen, E. coli filamentation inducer project, strain DRC41, OD650, 48 h (AID 1152).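 Note: E. coli MC1000 strain DRC41 lacking acrAB efflux pump and sulA.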 The conditions noted are these: E. coli DRC41 (acrAB sulA), higher = more signal, called active from +8 up or from −8 down.
Assay [12] is described as follows: small-molecule binders of probe aLefty1, primary screen, biochemical, small-molecule microarray, 635/667 nm fluorescence (AID 1153).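 Note: score merges spot fluorescence with signal-to-noise ratio from the scanned slide images.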 The conditions noted are these: higher = more signal.
A short description of assay [13]: PSAC antagonists in infected red cells, primary screen, cell-based, P. falciparum Indochina, OD700, 1 h (AID 1154). The settings on record: P. falciparum Indochina infected RBC osmotic lysis, higher = more signal, called active from +8 up or from −8 down.
Assay [14] can be described thus: PSAC antagonists in infected red cells, primary screen, cell-based, P. falciparum Indochina, OD700, 2 h (AID 1155).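 Note: lysis reports solute entry through the parasite surface anion channel PSAC; channel blockers reduce lysis of infected cells.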 The settings on record: P. falciparum Indochina infected erythrocytes, osmotic lysis OD700; higher = more signal, called active from +8 up or from −8 down.
Assay [15] is described as follows: osmotic lysis modulators in infected erythrocytes, primary screen, PSAC antagonist project, cell-based, P. falciparum Indochina, OD700, 3 h (AID 1156). The conditions noted are these: higher = more signal, called active from +8 up or from −8 down.
A short description of assay [16]: PSAC antagonists in infected red cells, primary screen, cell-based, P. falciparum Indochina, OD700, 18 h (AID 1157). The conditions noted are these: P. falciparum Indochina infected erythrocytes, osmotic lysis OD700, 18 h; higher = more signal, called active from +8 up or from −8 down.
Assay [17] can be described thus: modulators of S6 phosphorylation in cells, primary screen, cell-based, A549, cytoblot, luminescence, serum-stimulated (AID 1158).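 Note: serum-stimulated A549 lung adenocarcinoma cells; signal is phosphorylated S6 detected by cytoblot immunostaining with HRP secondary.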 The settings on record: A549 phospho-S6 cytoblot, 5 h, higher = more signal.
The target of assay [18] is NADPH oxidase 2 (Homo sapiens) (UniProt P04839). The assay is described as follows: NOX2-dependent H2O2 signal modulators, primary screen, NOX inhibitor project, cell-based, HEK293-NOX2, PMA-stimulated, Amplex Red fluorescence (AID 1159). Note: test concentration not given here. The settings on record: 45 min, higher = more signal, called active from +8 up or from −8 down.
In assay [19] the target is NADPH oxidase 4 (Homo sapiens) (UniProt Q9NPH5). The assay is described as follows: NOX4-dependent H2O2 signal modulators, primary screen, NOX inhibitor project, cell-based, HEK293-NOX4, tetracycline-induced, Amplex Red fluorescence (AID 1160). The conditions noted are these: 45 min, higher = more signal, called active from +8 up or from −8 down.
Assay [20] concerns the target NADPH oxidase 5 (Homo sapiens) (UniProt Q96PH1). The assay is described as follows: NOX5-dependent H2O2 signal modulators, primary screen, NOX inhibitor project, cell-based, HEK293-NOX5, Amplex Red fluorescence (AID 1161). The conditions noted are these: HEK293-NOX5, ionomycin, 45 min, higher = more signal.

The source made the active and inactive calls. Unless noted, the rule behind the calls is not given here.

Chain of Streptavidin (Streptomyces avidinii) (P22629 whole entry, looked up): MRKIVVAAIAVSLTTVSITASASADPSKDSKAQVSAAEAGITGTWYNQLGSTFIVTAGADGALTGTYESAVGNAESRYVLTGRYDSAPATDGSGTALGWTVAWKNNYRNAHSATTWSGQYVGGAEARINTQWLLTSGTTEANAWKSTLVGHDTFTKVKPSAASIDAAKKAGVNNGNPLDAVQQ
Chain of NADPH oxidase 5 (Homo sapiens) (Q96PH1 whole entry, looked up): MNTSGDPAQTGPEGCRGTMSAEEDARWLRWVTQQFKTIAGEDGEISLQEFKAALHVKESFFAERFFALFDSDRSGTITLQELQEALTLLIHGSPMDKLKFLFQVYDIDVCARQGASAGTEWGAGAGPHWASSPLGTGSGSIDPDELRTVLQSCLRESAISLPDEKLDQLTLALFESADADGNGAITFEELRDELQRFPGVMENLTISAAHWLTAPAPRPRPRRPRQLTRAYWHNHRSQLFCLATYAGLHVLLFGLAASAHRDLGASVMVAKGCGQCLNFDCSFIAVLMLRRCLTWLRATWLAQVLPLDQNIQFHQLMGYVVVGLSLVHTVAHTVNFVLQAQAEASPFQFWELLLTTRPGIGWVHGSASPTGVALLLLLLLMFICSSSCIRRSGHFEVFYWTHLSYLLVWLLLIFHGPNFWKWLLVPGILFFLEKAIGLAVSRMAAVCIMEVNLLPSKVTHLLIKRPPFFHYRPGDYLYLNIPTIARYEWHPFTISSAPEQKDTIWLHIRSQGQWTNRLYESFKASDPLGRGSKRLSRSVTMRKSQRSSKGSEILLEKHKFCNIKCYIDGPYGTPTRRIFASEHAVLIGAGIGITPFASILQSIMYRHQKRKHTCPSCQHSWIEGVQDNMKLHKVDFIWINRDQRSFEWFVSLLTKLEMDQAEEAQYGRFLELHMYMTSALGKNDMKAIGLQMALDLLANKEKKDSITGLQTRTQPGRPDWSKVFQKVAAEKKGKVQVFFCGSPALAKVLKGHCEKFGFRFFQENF
Chain of NADPH oxidase 2 (Homo sapiens) (P04839 whole entry, looked up): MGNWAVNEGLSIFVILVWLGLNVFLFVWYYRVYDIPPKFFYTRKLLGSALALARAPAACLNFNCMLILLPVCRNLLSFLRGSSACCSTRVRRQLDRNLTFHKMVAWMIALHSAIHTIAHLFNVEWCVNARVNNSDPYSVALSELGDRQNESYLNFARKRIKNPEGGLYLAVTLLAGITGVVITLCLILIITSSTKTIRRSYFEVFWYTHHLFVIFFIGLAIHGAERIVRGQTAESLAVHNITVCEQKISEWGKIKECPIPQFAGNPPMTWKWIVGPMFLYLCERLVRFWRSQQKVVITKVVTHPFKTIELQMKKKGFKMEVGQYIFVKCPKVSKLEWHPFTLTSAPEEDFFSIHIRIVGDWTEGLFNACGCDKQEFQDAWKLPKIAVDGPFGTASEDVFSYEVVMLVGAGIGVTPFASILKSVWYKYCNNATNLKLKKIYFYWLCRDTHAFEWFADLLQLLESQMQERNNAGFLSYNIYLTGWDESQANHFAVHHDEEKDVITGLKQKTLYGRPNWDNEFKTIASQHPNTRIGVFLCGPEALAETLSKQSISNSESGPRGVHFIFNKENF
Chain of Torsin-1A (Homo sapiens) (O14656 whole entry, looked up): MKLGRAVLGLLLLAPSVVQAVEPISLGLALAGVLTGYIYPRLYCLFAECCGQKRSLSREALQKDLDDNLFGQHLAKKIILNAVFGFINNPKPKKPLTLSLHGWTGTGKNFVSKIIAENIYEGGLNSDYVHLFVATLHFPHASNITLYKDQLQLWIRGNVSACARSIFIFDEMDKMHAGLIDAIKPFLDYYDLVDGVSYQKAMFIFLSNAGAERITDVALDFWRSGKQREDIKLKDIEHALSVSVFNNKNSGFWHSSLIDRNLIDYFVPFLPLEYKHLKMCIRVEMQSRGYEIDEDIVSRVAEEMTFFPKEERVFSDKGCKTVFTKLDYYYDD
Chain of NADPH oxidase 4 (Homo sapiens) (Q9NPH5 whole entry, looked up): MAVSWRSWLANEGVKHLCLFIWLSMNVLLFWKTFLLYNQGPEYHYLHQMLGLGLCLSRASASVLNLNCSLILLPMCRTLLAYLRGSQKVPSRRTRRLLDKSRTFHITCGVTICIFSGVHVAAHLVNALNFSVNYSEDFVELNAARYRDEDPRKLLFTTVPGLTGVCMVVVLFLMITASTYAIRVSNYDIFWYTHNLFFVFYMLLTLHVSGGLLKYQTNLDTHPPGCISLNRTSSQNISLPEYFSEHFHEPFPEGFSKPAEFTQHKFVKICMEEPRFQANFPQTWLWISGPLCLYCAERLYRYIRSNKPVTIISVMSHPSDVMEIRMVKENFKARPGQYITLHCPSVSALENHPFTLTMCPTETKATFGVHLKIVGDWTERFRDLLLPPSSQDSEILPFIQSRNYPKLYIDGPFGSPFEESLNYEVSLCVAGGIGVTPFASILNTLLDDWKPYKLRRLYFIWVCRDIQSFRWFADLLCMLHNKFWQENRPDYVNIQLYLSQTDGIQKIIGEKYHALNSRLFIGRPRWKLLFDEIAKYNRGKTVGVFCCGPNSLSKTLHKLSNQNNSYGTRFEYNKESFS

For the compound `C[C@@H]1ON(c2ccc(I)cc2)[C@H](c2ccc(OC(=O)OC(C)(C)C)cc2)[C@H]1C(=O)N1C(=O)OC[C@H]1Cc1ccccc1`, the composite z-score in assay [1] was 0.0472; in assay [6], 0.573; in [7] it was -0.0468; in assay [8], 0.0475; in assay [9] it was 0.624; in assay [10] it was 0.639. This compound registered a composite z-score in assay [12] of -0.191. In addition, the z-score is -1.32 (inactive) in assay [2]; -0.829 (inactive) in [3]; -0.415 (inactive) in assay [4]; -0.642 (inactive) in assay [5]; 2.67 (inactive) in assay [11]; 0.789 (inactive) in assay [13]. In addition, the z-score is -0.474 (inactive) in assay [14]; 0.546 (inactive) in assay [15]; -1.73 (inactive) in assay [16]; 1.5 in [17]; -5.57 (inactive) in assay [18]; 0.237 (inactive) in assay [19]. The z-score in assay [20] was 1.39.
As for `CN1C(=O)[C@@H]2[C@@H](CC(COc3ccccc3)=C([C@H](O)CCc3ccccc3)[C@@H]2CO)C1=O`, the composite z-score in assay [1] is -0.0336; in [6], -0.448; in assay [7], -0.128; in assay [8], 0.762; in assay [9] it was 0.0706; in assay [10], 0.497. In assay [12], this compound gave a composite z-score of -0.328. In addition, the z-score in [2] was -1.03 (inactive); in assay [3], 0.272 (inactive); in assay [4], 1.67 (inactive); in assay [5] it was -1.18 (inactive); in assay [11] it was 2.03 (inactive); in assay [13], 29.5 (active). For the same compound, the z-score in assay [14] was 21.6 (active); in assay [15], -0.0433 (inactive); in [16], 1.43 (inactive); in assay [17] it was 0.867; in assay [18] it was -0.561 (inactive); in assay [19], 0.867 (inactive). For the same compound, in [20], the z-score was determined as 0.199.
`COc1ccc(CCNC(=O)[C@@]2(Cc3ccccc3I)c3ccccc3C(=O)N(Cc3ccccc3Cl)[C@H]2c2ccc(CO)cc2)cc1`: the composite z-score was 0.0402 in assay [1]; -0.555 in assay [6]; 0.502 in assay [7]; -0.36 in [8]; 0.397 in assay [9]; 0.527 in [10]. Also, the composite z-score in assay [12] amounted to 0.893. Also, the z-score in assay [2] was -2.74 (inactive); in [3], -0.144 (inactive); in [4], 0.0387 (inactive); in [5], 0.752 (inactive); in assay [11], -1.2 (inactive); in assay [13] it was 4.53 (inactive). Also, the z-score in assay [14] is 1.52 (inactive); in [15], 1.55 (inactive); in [16] it was 0.473 (inactive); in assay [17] it was 0.0403; in assay [18] it was 0.898 (inactive); in [19] it was 0.183 (inactive). Moreover, in assay [20], the z-score was 1.39.
In the case of `C=C(C)[C@@H]1CC=C(C(O)C2C=CC3C(=O)N(c4ccccc4)C(=O)C3N2Nc2ccc(C#N)cc2)CC1` (stereo not given in full), the composite z-score in [1] is 0.335; in [6], 1.48; in assay [7], 0.361; in assay [8] it was 0.202; in [9] it was 0.454; in assay [10] it was -0.0706. The composite z-score in [12] amounted to 0.619. Also, the z-score in assay [2] is -0.133 (inactive); in assay [3] it was -1.68 (inactive); in [4] it was 0.433 (inactive); in assay [5], -0.345 (inactive); in assay [11], -2.24 (inactive); in assay [13], 9.15 (active). The z-score is 3.26 (inactive) in [14]; 0.625 (inactive) in [15]; 2.49 (inactive) in [16]; -0.66 in assay [17]; -1.94 (inactive) in [18]; -3.56 (inactive) in assay [19]. The compound also returned a z-score in assay [20] of -2.27.
As to `CCCNC(=O)[C@@]1(Sc2ccc(C)cc2)CC(=O)N(C2CCCCC2)[C@@H]1c1ccc(CO)cc1I`, the composite z-score is 0.108 in assay [1]; 0.133 in assay [6]; -0.198 in assay [7]; 0.0272 in assay [8]; 0.197 in assay [9]; -0.158 in assay [10]. Besides, in assay [12], the composite z-score was -0.525. Besides, the z-score in assay [2] is -2.76 (inactive); in assay [3], 0.687 (inactive); in assay [4], 0.272 (inactive); in [5], 1.38 (inactive); in assay [11], -0.629 (inactive); in assay [13], 4.93 (inactive). Besides, the z-score was 0.465 (inactive) in assay [14]; 0.0133 (inactive) in assay [15]; 0.376 (inactive) in [16]; -0.328 in [17]; 0.82 (inactive) in assay [18]; 0.142 (inactive) in assay [19]. Also, the z-score in assay [20] worked out at 1.61.
Consider `O=C1NC(=O)C2C1C=CC(C(O)c1ccccn1)N2Nc1ccc(Cl)cc1Cl` (stereo not given), for which the composite z-score in assay [1] was 0.0314; in assay [6], 1.16; in assay [7], -0.101; in [8], -0.117; in [9] it was 0.175; in [10] it was -0.517. In assay [12], this compound gave a composite z-score of 0.121. Also, the z-score in [2] is 0.203 (inactive); in [3] it was -0.595 (inactive); in assay [4] it was 0.0535 (inactive); in assay [5], -0.0259 (inactive); in assay [11], -0.889 (inactive); in assay [13], 0.625 (inactive). In addition, the z-score in assay [14] was 0.435 (inactive); in [15], -0.343 (inactive); in assay [16], 0.949 (inactive); in assay [17] it was -0.881; in [18], -1.39 (inactive); in [19] it was -4.83 (inactive). In [20], the z-score is -3.38.
As to `CC(C)CNC(=O)[C@@H]1c2ccccc2C(=O)N(C2CCCCC2)[C@H]1c1ccc(CO)cc1`, the composite z-score in assay [1] is -0.141; in [6] it was -0.285; in assay [7] it was -0.101; in assay [8], 0.146; in assay [9] it was -0.0175; in assay [10], -0.242. The compound further had a composite z-score in assay [12] of 0.259. The z-score in assay [2] was -2.94 (inactive); in assay [3] it was -0.466 (inactive); in assay [4] it was -0.179 (inactive); in assay [5] it was -1.55 (inactive); in assay [11], 3.5 (inactive); in assay [13], 1.36 (inactive). Further, the z-score in [14] is 0.387 (inactive); in assay [15] it was 0.472 (inactive); in assay [16] it was -0.288 (inactive); in assay [17] it was 1.24; in assay [18], -0.318 (inactive); in [19], 1.42 (inactive). The z-score in assay [20] worked out at 0.297.
Regarding `COC(=O)C(CC#Cc1ccc2c(c1)[C@]1(C(=O)N2)[C@H](C(=O)Nc2nc3ccccc3s2)[C@H]2C(=O)O[C@H](c3ccccc3)[C@H](c3ccccc3)N2[C@@H]1c1ccc(OCCO)cc1)C(=O)OC`, the composite z-score in [1] is 1.07; in assay [6] it was 1.25; in assay [7] it was 0.146; in assay [8], 1.65; in assay [9], 0.541; in assay [10] it was 1.53. Moreover, the composite z-score in [12] worked out at 0.5. The z-score in assay [2] was -2.48 (inactive); in assay [3] it was -1.7 (inactive); in assay [4], 0.415 (inactive); in assay [5] it was -0.856 (inactive); in assay [11] it was 2.65 (inactive); in assay [13] it was 5.91 (inactive). Moreover, the z-score is 0.782 (inactive) in assay [14]; 0.299 (inactive) in assay [15]; -1.27 (inactive) in assay [16]; 1.76 in assay [17]; 1.1 (inactive) in [18]; 0.326 (inactive) in [19]. In addition, the z-score in assay [20] came to 0.613.

The values are drawn from PubChem BioAssay.
